# Measured values: article PMC4552634, “A New Set of Chemical Starting Points with Plasmodium falciparum Transmission-Blocking Potential for Antimalarial Drug Discovery” (PLoS ONE, 2015)
# Hit rate of the full screen: of about 13,000 compounds, about 3,200 (25%) showed an effect of 50% or more. This is one part of the list.
# Test system: P. falciparum stage V gametocytes
# Parameters: BacTiter-Glo ATP luminescence viability of purified stage V gametocytes in 384-well plates, per cent inhibition versus DMSO
# Conditions: 48 h, 5 µM; inhibitor
row,SMILES,% Inhibition [%]
1,COc1ccc2nc(C)cc(Nc3ccc(Oc4ccc(Br)c5ccccc45)c(Cl)c3)c2c1 [TCMDC-124238],12.09
2,Cc1ccccc1C1CCN(C2CCC(NC(=O)/C=C/c3cccc(F)c3F)CC2)CC1 (stereo not drawn) [TCMDC-133525],-91.19
3,CN(C)Cc1cccc(-c2cnc(N)c(-c3nc4ccc(S(C)(=O)=O)cc4[nH]3)c2)c1 [TCMDC-133721],43.08
4,CC1CN(Cc2cccc(C#N)c2)CCN1c1ccc(NC(=O)c2cccs2)cc1 (stereo not drawn) [TCMDC-134969],-7.267
5,CCCNC[C@@H](O)[C@H](Cc1ccccc1)NC(=O)c1cc(NCC)cc(N2CCCCS2(=O)=O)c1 [TCMDC-135269],19.71
6,CC1CN(c2cnn(Cc3cccc(NC(=O)Nc4cccc(C(F)(F)F)c4)c3)c(=O)c2Cl)CC(C)N1 (stereo not drawn) [TCMDC-141933],-18.84
7,O=C(NCCCCCN1CCC(c2c[nH]c3ccccc23)CC1)Nc1cccc(I)c1 [TCMDC-139201],57.32
8,COc1ccccc1/C=C/C(=O)N(C)C1CCN(CCCCCNC(=O)/C=C/c2ccc(Cl)c(Cl)c2)CC1 [TCMDC-139985],9.126
9,CCN(CCCN1CCCCC1)c1cc(C)nc(Nc2ccc(C)c(Br)c2)n1 [TCMDC-132436],25.65
10,NC1CCN(c2cnn(Cc3cccc(NC(=O)Nc4ccc(-c5ccccc5)cc4)c3)c(=O)c2Cl)CC1 [TCMDC-141930],54.32
11,CN(C)CCOc1cc(NC(=O)Nc2ccc(Cl)cc2C(F)(F)F)ccc1I [TCMDC-139125],-26.77
12,COc1nc2c(CCN3CCC(NCc4ccc5c(n4)NC(=O)CO5)CC3)c(Cl)cnc2cc1F [TCMDC-135766],-7.442
13,Cc1cnc(CN(Cc2ccc(-c3ccc(CNCCc4ccc(S(C)(=O)=O)cc4)cn3)cc2)C(=O)c2nn(-c3ccccc3)nc2C)cn1 [TCMDC-141522],-18.48
14,Cc1[nH]c(C)c(-c2ccc(C(=O)c3ccc(Cl)cc3)cc2)c(=O)c1Br [TCMDC-137407],68.89
15,CC1(C)N=C(N)N=C(N)N1OCc1cccc(Cl)c1Cl [TCMDC-131612],37.87
16,O=C(Nc1ccc(C(=O)Oc2cccc3ccccc23)cc1)N[C@@H](Cc1ccc(O)cc1)C(=O)NC1CCN(Cc2ccc(O)cc2)C1 (stereo partly drawn) [TCMDC-135360],-40.07
17,CCNC(=O)Nc1ccc(-c2ccc(-c3nc4cccc(C)c4[nH]3)s2)cc1 [TCMDC-133170],11.61
18,COc1ccc2nccc([C@@H](O)CN3CCC(NC(=O)c4ccc(OC)c(N)c4)CC3)c2c1 [TCMDC-140772],8.441
19,CCCCC1(NC(=O)[C@@H](Nc2ccc(C#N)c3ccccc23)C2CCCCC2)CCCCC1 [TCMDC-136636],-65.73
20,CCNc1cc(C(=O)N[C@@H](Cc2ccccc2)[C@H](O)CNC2CCC(C(C)(C)C)CC2)cc(N2CCCC2=O)c1 (stereo partly drawn) [TCMDC-138903],47.86
21,CC(C)(Oc1c(C2CCN(CCCCNC(=O)c3ccc(-c4ccc(Cl)cc4)cc3)CC2)ccc2c1CCCC2)C(N)=O [TCMDC-134939],-3.044
22,O=C(/C=C/c1ccc(Cl)c(Cl)c1)N1CCC(CN2CCC(Cc3nc4ccccc4[nH]3)CC2)CC1 [TCMDC-140119],26.7
23,COC(=O)CN(C(=O)/C=C/c1ccc(Cl)c(Cl)c1)C1CCC(CN2CCC(c3c[nH]c4ccccc34)CC2)CC1 (stereo not drawn) [TCMDC-140320],0.7085
24,COCCN(C(=O)Cc1cccs1)C(C(=O)NCc1ccc(OC)cc1)c1ccc(C(C)C)cc1 (stereo not drawn) [TCMDC-125625],-2.779

row,SMILES,% Inhibition [%]
1,CC(=O)Nc1nc(C(=O)Nc2cccc(-c3cccc(-c4nc5c(C)cccc5[nH]4)c3)c2)cs1 [TCMDC-137130],-6.466
2,COCCNc1nc(N2CCC(CNC(=O)c3ccc(-c4ccc(C(=O)N(C)C)cc4C)cc3)CC2)nc2cc(OC)c(OC)cc12 [TCMDC-138729],5.197
3,CCCN(CCC)CCCNc1ccc(C(=O)Nc2ccc(C)c(F)c2)cc1[N+](=O)[O-] [TCMDC-125685],15.23
4,CC(C)(C)c1ccc(CN2CCC(NC(=O)c3ccc(-c4ccccc4F)s3)CC2)cc1 [TCMDC-134349],3.235
5,CC(NCCC1CCC(NC(=O)N[C@H](C)C(O)(c2ccccc2)c2ccccc2)CC1)c1cccc2ccccc12 (stereo partly drawn) [TCMDC-136378],64.1
6,CCCCCN1CCC(NC(=O)c2ccc(C(=O)Nc3ccc(C(C)C)cc3)cc2)C1 (stereo not drawn) [TCMDC-136744],-20.17
7,CCCc1ccc(S(=O)(=O)NC2CCN(c3ccnc(Nc4ccc(F)cc4)n3)C2)cc1 (stereo not drawn) [TCMDC-133598],2.344
8,Cc1ccc(-c2nnc(Nc3ccc(OCC(N)=O)cc3)c3ccccc23)cc1S(=O)(=O)NCC1CCCO1 (stereo not drawn) [TCMDC-125617],-6.517
9,CC(=NNC(=S)NCCc1ccccn1)c1ccccn1 [TCMDC-137895],92.63
10,O=C(Nc1ccc(OC2CCN(Cc3ccccc3)CC2)c(Cl)c1)c1ccco1 [TCMDC-133966],63.08
11,NC(=O)c1ccc(NC(=O)CN(Cc2ccc(Cl)cc2)S(=O)(=O)c2ccccc2)cc1 [TCMDC-124454],35.94
12,Cc1cc(NN=Cc2ccccn2)c2cc(F)ccc2n1 [TCMDC-142020],16.37
13,CCNC(=O)c1cc(S(=O)(=O)N2CCN(c3ccccn3)CC2)cs1 [TCMDC-124848],88.58
14,COc1ccc(-c2ccc(NC(=O)c3cccc(C#N)c3)cc2)cc1CN1CCC(O)CC1 [TCMDC-132534],-38.76
15,C[C@H](Cc1ccc(S(=O)(=O)c2ccc(C[C@@H](C)NC[C@H](O)c3cccc(Cl)c3)cc2)cc1)NC[C@H](O)c1cccc(Cl)c1 [TCMDC-131561],74.46
16,CCCN(CC1CC1)c1nc(C)nc2c(-c3ccccc3)cc(C)cc12 [TCMDC-138123],91.17
17,CN(C)c1nc2cc(-n3cnc4cc(-c5ccc(Cl)cc5)sc4c3=O)ccc2n1CCCN1CCCC1 [TCMDC-138922],42.12
18,O=C(NCCCCN1CCC(c2ccc(Br)cc2)CC1)c1ccc(NC(=O)c2ccc(Cl)cc2)cc1 [TCMDC-138347],1.75
19,Cc1cccc(CNc2nc(C)cc(NCCC(=O)NCCOc3ccccc3)n2)c1 [TCMDC-134884],13.93
20,Cc1noc(C)c1-c1cccc(CNCc2cccc(-c3cccc(-c4nc5cc(F)ccc5[nH]4)c3)c2)c1.O=C(O)C(F)(F)F [TCMDC-133064],-20.89
21,COc1cccc(CC(=O)N2CCC(n3c(C)nc4ccc(F)cc43)CC2)c1 [TCMDC-124792],80.7
22,COc1ccc2ncc(F)c(CCN3CCC(NCc4cc5c(cn4)OCCS5)CC3)c2c1 [TCMDC-134569],54.76
23,NC1=NC2(CCCCC2)N(OCCCCCCN2C(=O)c3ccccc3C2=O)C(N)=N1 [TCMDC-140537],2.277
24,COc1ccc(C(=O)Nc2cc(Br)c3c(c2)CNCC3)cc1Br [TCMDC-139727],19.9

row,SMILES,% Inhibition [%]
1,O=C1OC2(CN1CC1CCN(Cc3ccc(O)cc3Cl)C1)c1ccccc1-c1ccccc12 (stereo not drawn) [TCMDC-136313],14.23
2,Cc1cc2c(cc1C(F)(F)F)N(C(=O)Nc1cc(C(=O)NC3CCN(Cc4ccccc4)C3)cc(C(F)(F)F)c1)CC2 (stereo not drawn) [TCMDC-139921],12.41
3,C=CCN1CCC(N(Cc2cccc(Oc3ccccc3)c2)C(=O)C(c2ccccc2)c2ccccc2)CC1 [TCMDC-139601],20.39
4,CCCC(=O)NC(c1cccs1)c1cc(Cl)c2cccnc2c1O (stereo not drawn) [TCMDC-123634],68.96
5,COc1ccccc1CN1CCC(NC(=O)c2ccc(-c3ccc(N(C)C)cc3)s2)CC1 [TCMDC-134357],85.69
6,Cc1cc2ccc(/C=C/C(=O)NC3CCC(CCN4CCc5ccc(C#N)cc5CC4)CC3)cc2[nH]1 (stereo not drawn) [TCMDC-139668],-29.35
7,COc1cc(OC)nc(C(Sc2ccc(NC(=O)c3cccs3)cc2)c2ccccc2)n1 (stereo not drawn) [TCMDC-124257],44.54
8,OC(c1ccccc1)C1CN(Cc2ccccc2)CCC1(O)c1ccccc1 (stereo not drawn) [TCMDC-125518],-9.589
9,CC(=O)N(C)C1CCN(Cc2ccc(-c3ccc(-c4nc5ccc(F)cc5[nH]4)s3)cc2)C1 (stereo not drawn) [TCMDC-133895],-2.042
10,COc1cc(C)nc2ccc(NC(=O)c3ccc(C(=O)Nc4ccc5nc(C)cc(OC)c5c4)cc3)cc12 [TCMDC-139502],14.93
11,O=C(/C=C/c1ccc(Cl)c(Cl)c1)N1CCC(CN2CCC(c3c[nH]c4ccc(NS(=O)(=O)c5cccs5)cc34)CC2)CC1 [TCMDC-139955],57.44
12,Cc1cc(-c2cccc(CNC3CCN(C)CC3)c2)ccc1S(=O)(=O)NCCc1ccccn1 [TCMDC-132381],33.36
13,CCn1ccc2c(N3CCCS3(=O)=O)cc(C(=O)N[C@@H](Cc3ccccc3)[C@H](O)CNC(C)(C)CCCC(C)C)cc21 [TCMDC-135312],65.79
14,CC(C)C[C@H](NC(=O)c1cc2ccccc2s1)C(=O)N[C@H]1CCN(Cc2ccc(OC[C@@H]3CCCN3C)c(Cl)c2)C1 [TCMDC-140292],28.24
15,COC(=O)c1cccc(CNCc2ccc(-c3ccc(-c4nc5cc(C(F)(F)F)ccc5[nH]4)cc3)cc2)c1.O=C(O)C(F)(F)F [TCMDC-132954],-38.93
16,Cn1cc(CN2CCCC(COC(c3ccccc3)c3ccccc3)C2)cn1 (stereo not drawn) [TCMDC-136042],17.19
17,COc1ccc(CNCCCCCCCNCc2ccc(Cl)c(Cl)c2)cc1Cl [TCMDC-140366],13.21
18,COc1ccc(CNc2ccc3nc(N)nc(N)c3c2)cc1 [TCMDC-139002],12.04
19,CCNc1cc(C(=O)N[C@@H](Cc2ccccc2)[C@H](O)CN[C@H]2CCc3ccccc32)cc(N2CCCC2=O)c1 [TCMDC-138917],52.85
20,O=C(Nc1cccc(C2=NCCN2)c1)Nc1cccc(C2=NCCN2)c1 [TCMDC-124304],-0.7345
21,CCc1cc(I)c2c(c1)C(NCCCNc1cc(=O)c3ccccc3[nH]1)CCN2 (stereo not drawn) [TCMDC-140023],-10.14
22,COCc1cc(C)nc2sc(C(=O)Nc3cc(C(C)(C)C)ccc3O)c(N)c12 [TCMDC-125131],1.168
23,O=c1cc(NCCC(CNCc2ccc(Br)o2)NCc2cc(Br)cc(Br)c2)[nH]c2ccccc12 (stereo not drawn) [TCMDC-140348],17.71
24,COc1cc2c(c(OC)c1[N+](=O)[O-])C=CC1(O2)N(C)c2ccc([N+](=O)[O-])cc2C1(C)C (stereo not drawn) [TCMDC-124133],52.65
